Common to all, as to set-up: species or system human, MV4-11 + K-562 + COLO205 + SK-N-BE2 + OVCAR-8
The test system of one assay is MTOR. As to conditions: read-out: apparent Kd, n = 1.
For the next assay, the system named is PDGFRB. To be noted: read-out: apparent Kd, n = 1.
The test system of another assay is TGFBR2. As to conditions: read-out: apparent Kd, n = 1.
In a further assay the test system is CDK2. To be noted: read-out: apparent Kd, compound concentrations: 100 nM and 1000 nM (sheet 'Samples'), n = 1.
The next assay has as its system PIK3CG. To be noted: read-out: apparent Kd, compound concentrations: 100 nM and 1000 nM (sheet 'Samples'), n = 1.
The next assay concerns ROCK1. To be noted: read-out: apparent Kd, compound concentrations: 100 nM and 1000 nM (sheet 'Samples'), n = 1.
Another assay relates to ULK1. As to conditions: read-out: apparent Kd, n = 1.
The subject of the next assay is CDC42BPA. To be noted: read-out: apparent Kd, n = 1.
The subject of the next assay is CDC42BPG. As to conditions: read-out: apparent Kd, n = 1.
The next assay relates to PKN2. As to conditions: read-out: apparent Kd, n = 1.
Another assay has as its system PRKG1. To be noted: read-out: apparent Kd, n = 1.
In another assay the test system is CDK9. To be noted: read-out: apparent Kd, compound concentrations: 100 nM and 1000 nM (sheet 'Samples'), n = 1.
A further assay has as its system LYN. As to conditions: read-out: apparent Kd, compound concentrations: 100 nM and 1000 nM (sheet 'Samples'), n = 1.
For another assay, the system named is CSK. As to conditions: read-out: apparent Kd; compound concentrations:100 nM and 1000 nM (sheet 'Samples'); n = 1.
Another assay has as its system AXL. As to conditions: read-out: apparent Kd; compound concentrations: 100 nM and 1000 nM (sheet 'Samples'), CATDS: 1.0312125146775999E-2; n = 1.
A further assay deals with ICK. To be noted: read-out: apparent Kd, compound concentrations: 100 nM and 1000 nM (sheet 'Samples'), n = 1.
The next assay relates to EPHA1. To be noted: read-out: apparent Kd; compound concentrations:100 nM and 1000 nM (sheet 'Samples'); n = 1.
Another assay relates to EPHB3. As to conditions: read-out: apparent Kd; compound concentrations:100 nM and 1000 nM (sheet 'Samples'); n = 1.
For the next assay, the system named is MAPKAPK2. To be noted: read-out: apparent Kd; compound concentrations:100 nM and 1000 nM (sheet 'Samples'); n = 1.
The mark [1] stands for this setting: compound concentrations:100 nM and 1000 nM (sheet 'Samples').

The structures appear in SMILES notation. Where two headings read alike, the source gives them in different places.

As for `CNc1cc(-c2ccc3c(N)n[nH]c3c2)nc(N)n1` [GSK2224810A], the potency estimated from few doses in the assay on MTOR (setting [1]) is 475 nM.

As to `CN(C)CCNC(=O)Nc1ccc(N(C)c2ccnc(Nc3ccc(CS(C)(=O)=O)cc3)n2)cc1.Cl` [GW830900A], the potency estimated from few doses with PDGFRB (setting [1]) was 1330 nM; with TGFBR2 (setting [1]), 1550 nM.

Regarding `O=C(O)C(F)(F)F.O=c1[nH]ccc2nc(N[C@@H]3CCNC3)nc(Nc3ccc4c(c3)S(=O)(=O)CC4)c12` [GSK2181306A], the potency estimated from few doses with CDK2 (CATDS: 1.3422730745161799E-2) was 398 nM; in the assay on PDGFRB (compound concentrations: 100 nM and 1000 nM (sheet 'Samples'), CATDS: 8.63750114385467E-3), 1400 nM; with PIK3CG (CATDS: 1.1005849922452E-2), 648 nM; in the assay on ROCK1 (CATDS: 8.6334191105918393E-3) it was 1410 nM; in the assay with ULK1 (compound concentrations: 100 nM and 1000 nM (sheet 'Samples'), CATDS: 1.11724420901094E-2), 623 nM.

Take `NCC(NC(=O)c1cc(-c2cn[nH]c2)c(-c2ccnc3[nH]ccc23)s1)c1ccccc1.NCC(NC(=O)c1cc(-c2cn[nH]c2)c(-c2ccnc3[nH]ccc23)s1)c1ccccc1.O=C(O)C(F)(F)F.O=C(O)C(F)(F)F` (stereo not drawn) [GSK1325775A]: the potency estimated from few doses is 75.6 nM in the assay with CDC42BPA (compound concentrations: 100 nM and 1000 nM (sheet 'Samples'), CATDS: 0.12802177694120001); 1070 nM in the assay with CDC42BPG (compound concentrations: 100 nM and 1000 nM (sheet 'Samples'), CATDS: 3.6567109546732701E-2); 949 nM with PKN2 (compound concentrations: 100 nM and 1000 nM (sheet 'Samples'), CATDS: 3.8123557619569197E-2); 330 nM in the assay with PRKG1 (compound concentrations: 100 nM and 1000 nM (sheet 'Samples'), CATDS: 5.9396104813121603E-2); 52.4 nM in the assay on ROCK1 (CATDS: 0.15957099257621499).

On to `CCn1c(-c2cccnc2O)nc2cnccc21` [SB-736715], for which the potency estimated from few doses is 767 nM with CDC42BPG (compound concentrations: 100 nM and 1000 nM (sheet 'Samples'), CATDS: 1.9794934428915799E-2); 1990 nM in the assay on CDK9 (CATDS: 1.2439318728053501E-2); 1420 nM with LYN (CATDS: 1.4378257714361201E-2); 547 nM with MTOR (compound concentrations: 100 nM and 1000 nM (sheet 'Samples'), CATDS: 2.4342706030032701E-2); 91.6 nM in the assay with PIK3CG (CATDS: 9.1944344631326697E-2).

As to `Cc1n[nH]c2cc(Nc3ccnc(Nc4cccc(CN5CCOCC5)c4)n3)ccc12` [GW682569X], the potency estimated from few doses in the assay with TGFBR2 (compound concentrations: 100 nM and 1000 nM (sheet 'Samples'), CATDS: 0.113560287008428) is 891 nM.

With `CC(=O)N[C@@H](Cc1ccc(OP(=O)(O)O)cc1)C(=O)N[C@H]1CCC(=O)N2CCC[C@@H](C(=O)NCc3ccc(Cl)cc3)N2C1=O` [RO0325308-000], the potency estimated from few doses with CSK was 1550 nM; in the assay with ULK1 (setting [1]), 1610 nM.

On to `O=C(O)C(F)(F)F.O=C(O)C(F)(F)F.O=c1[nH]ccc2nc(N[C@@H]3CCCNC3)nc(Nc3ccc(S(=O)(=O)N4CCOCC4)cc3)c12.O=c1[nH]ccc2nc(N[C@@H]3CCCNC3)nc(Nc3ccc(S(=O)(=O)N4CCOCC4)cc3)c12` [GSK2177277A], for which the potency estimated from few doses in the assay on AXL was 251 nM; with CDC42BPA (compound concentrations: 100 nM and 1000 nM (sheet 'Samples'), CATDS: 6.6693958930569E-3) it was 1260 nM; in the assay with CDC42BPG (compound concentrations: 100 nM and 1000 nM (sheet 'Samples'), CATDS: 1.3688403769646499E-2) it was 119 nM; in the assay on CDK2 (CATDS: 8.3972230361842193E-3), 481 nM; in the assay on LYN (CATDS: 7.0851480794777598E-3), 942 nM; in the assay with PDGFRB (compound concentrations: 100 nM and 1000 nM (sheet 'Samples'), CATDS: 3.6594692875912202E-2), 18.3 nM. Also, the potency estimated from few doses in the assay with PIK3CG (CATDS: 7.6571772064284397E-3) is 679 nM; with PKN2 (compound concentrations: 100 nM and 1000 nM (sheet 'Samples'), CATDS: 1.4426641074697899E-2), 105 nM; with ROCK1 (CATDS: 7.59809178232565E-3) it was 700 nM.

Turning to `CCN(CC)Cc1ccc(Nc2nccc(-c3cnn4ncccc34)n2)cc1` [GW780056X], the potency estimated from few doses with CDK9 (CATDS: 0.168116243338059) was 19.4 nM; in the assay on ICK (CATDS: 2.9886591978346599E-2) it was 433 nM; with PDGFRB (compound concentrations: 100 nM and 1000 nM (sheet 'Samples'), CATDS: 2.40786043408843E-2), 746 nM.

Regarding `c1cnn2ncc(-c3ccnc(Nc4ccc5c(c4)OCCO5)n3)c2c1` [GW806290X], the potency estimated from few doses in the assay on CDK9 (CATDS: 6.9114282023058901E-2) was 99.5 nM; in the assay with ICK (CATDS: 0.106713874587666), 50.6 nM; in the assay with TGFBR2 (compound concentrations: 100 nM and 1000 nM (sheet 'Samples'), CATDS: 6.1295123324086299E-2), 123 nM.

In the case of `CN(c1ccc(NC(=O)NCCN2CCOCC2)cc1)c1ccnc(Nc2ccc(CS(C)(=O)=O)cc2)n1.Cl` [GW830365A], the potency estimated from few doses in the assay on TGFBR2 (compound concentrations: 100 nM and 1000 nM (sheet 'Samples'), CATDS: 5.51715170179801E-2) was 958 nM.

Take `CCn1c(-c2nonc2N)nc2c(C#CC(C)(C)O)nc(O[C@@H](CN)c3ccccc3)cc21.O=C(O)C(F)(F)F` [GSK1007102B]: the potency estimated from few doses in the assay on CDC42BPA (setting [1]) is 952 nM; in the assay on CDC42BPG (setting [1]), 191 nM; in the assay on PKN2 (setting [1]) it was 390 nM; with PRKG1 (setting [1]) it was 9.31 nM.

On to `CS(=O)(=O)CCn1c(=O)c(Oc2ccc(F)cc2F)cc2cnc(NC3CCOCC3)nc21` [RO5027956-000], for which the potency estimated from few doses with CSK is 1540 nM; in the assay on EPHA1 it was 724 nM; in the assay on EPHB3, 2330 nM; in the assay with MAPKAPK2, 15.9 nM.

These data come from publication PMC11062922 (Nature Chemical Biology, 2023).
